This is an account of results in PubChem BioAssay AID1910 (Broad Institute, 2009).

The structures appear in SMILES notation. About 950 (0.32%) of roughly 300,000 compounds were called active.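 The calls were made as follows: active = mean activation of at least 10% of the iron chelator positive control signal, with at least half of replicates also reaching 10%; inconclusive = mean and replicate majority disagree about reaching 10%; inactive = mean and most replicates under 10%.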 Shown is part of a subset that was picked to be rich in actives.

This experiment is described as follows: hypoxia response element reporter activation – cell-based, U2OS HRE-luciferase, luminescence, primary screen (AID 1910). Conditions: active compounds read high, screened at 7.5 µM (by protocol), normalized: DMSO 0%, desferrioxamine 100%.
On to `COc1cc(N)c(Cl)cc1C(=O)OCC(=O)c1ccc2c(c1)NC(=O)CO2`, for which the activation was 0.0757% (inactive).

Turning to `N#CCN(C(=O)COC(=O)C1CC2CCCC(C1)C2=O)c1ccccc1` (stereo not given), the activation is -0.0724% (inactive). Next, `COc1ccc(C(CNC(=O)c2cccc(NS(=O)(=O)c3ccc(C)c(F)c3)c2)N2CCCC2)cc1` (stereo not given): -0.102% (inactive); `O=C(Nc1ncccc1O)c1ccc(S(=O)(=O)N2CCCC2)cc1`: 4.15% (inactive). To `O=c1[nH]snc1-c1c(Cl)cccc1Cl` belongs -0.133% (inactive). To `Cc1onc(-c2ccccc2Cl)c1C(=O)OCc1nnc(-c2ccccc2)o1` belongs 0.814% (inactive). Consider `Cc1cccc(C(=O)OC(C)CN2CCCC2)c1` (stereo not given), for which the activation was 15% (active). To `Nc1ccc(C(=O)Nc2ccccc2N)cc1` belongs 23.2% (active); to `O=C(COc1coc(CN2CCN(c3ccccc3)CC2)cc1=O)Nc1ccccc1F`, 0.427% (inactive); to `CC1CCc2[nH]c3ccc(C(=O)N(C)CC(=O)Nc4cccc(F)c4)cc3c2C1` (stereo not given), 0.749% (inactive). Next, `COc1ccccc1NC(=O)Nc1nc(CC(=O)Nc2ccccc2F)cs1`: -0.165% (inactive); `C/C(=N\NC(N)=S)c1cccnc1`: -0.0419% (inactive); `COc1cc(NC(=O)C2CC(c3ccccc3O)=NO2)c(OC)cc1Cl` (stereo not given): -1.02% (inactive).

In the case of `Cc1ccc(NC(=O)NC(=O)CSc2nnc(-c3ccc(OC(F)F)cc3)n2N)c(C)c1`, the activation is 2.08% (inactive).

Regarding `COc1cccc(/C=N/NC(=O)c2[nH]nc3c2CCc2ccccc2-3)c1O`, the activation is 46.5% (active). For `C/C(=N\NC(=O)Cc1ccccc1[N+](=O)[O-])c1cccnc1`, the activation was 0.0865% (inactive). To `CN(C)CCCNC(=S)N1CCC(c2nc3ccccc3[nH]2)CC1` belongs 0.0482% (inactive). To `CC(C(=O)N1CCOCC1)N1c2cccc3cccc(c23)S1(=O)=O` (stereo not given) belongs 163% (active); to `C=CCOc1ccc(/C=C/C(=O)OCC(=O)NC(C)c2ccc(F)cc2)cc1` (stereo not given), -1.98% (inactive); to `COc1ccccc1OCCCCCCN1CCN(C)CC1`, 0.237% (inactive). To `N#Cc1cccc(Nc2c3c(nc4ccccc24)CCCC3)c1` belongs -0.204% (inactive).

On to `CNC(=O)C(=O)N/N=C/c1ccccn1`, for which the activation is -0.138% (inactive). To `Cc1cc(Oc2ccccc2)nc(N2CCOCC2)n1` belongs 686% (active); to `NC(=O)c1ccsc1NC(=O)COC(=O)Cc1n[nH]c(=O)c2ccccc12`, 0.145% (inactive); to `Cc1cccc(NC(=S)N2CCCC(c3nc4ccccc4[nH]3)C2)c1` (stereo not given), 0.822% (inactive). To `O=C(NC1CCCCC1)c1cc(C2CC2)on1` belongs 1.35% (inactive); to `Cc1cccc(N=C2SC(C)CN2C(=O)CN2C(=O)NC3(CCCC3)C2=O)c1` (stereo not given), 0.348% (inactive); to `COc1ccc(NC(=O)CCC(=O)Nc2cc(OC)c(NC(=O)c3ccco3)cc2OC)c(OC)c1`, -0.226% (inactive). Next, `CCOc1cccc(/C=N/NC(=S)NCCN2CCOCC2)c1O`: 0.43% (inactive). Regarding `COc1cc(OC)cc(C(=O)NNC(=O)CNC(=O)c2ccc(Br)o2)c1`, the activation is 0.191% (inactive). In the case of `COc1ccccc1NC(=O)C1CCN(C(=O)c2ccc(C(C)(C)C)cc2)CC1`, the activation was 24.7% (active). With `Cc1ccc(OCC(=O)NC(C)c2ccccc2)c([N+](=O)[O-])n1` (stereo not given), the activation is -1.24% (inactive). Next, `CCOc1ccc(C(C)=O)cc1COC(=O)CNC(=O)c1cccs1`: 0.00171% (inactive); `O=C(NC1CCCC1)c1cc(-c2ccccc2)on1`: 25.3% (active); `O=C(NCc1ccc(Cl)cc1)C(=O)NCC1CCCN1S(=O)(=O)c1cccs1` (stereo not given): -0.199% (inactive). Consider `Cc1cccc(CCNC(=O)Cn2ncc3c([nH]c4ccc(C)cc43)c2=O)c1`, for which the activation is 67.3% (active). For `Cc1nnc(N/N=C/c2ccccn2)[nH]c1=O`, the activation was 117% (active).

For `COc1cccc(/C=N/Nc2cc(C)nc(-c3ccccc3O)n2)c1O`, the activation was 0.0705% (inactive). As to `N[C@@H](Cc1ccccc1)C(=O)N1CCOCC1`, the activation is 1.05% (inactive). To `CCOc1ccccc1OCC(=O)Nc1ccccc1C(=O)NC1CC1` belongs 0.735% (inactive); to `C1CC1Cc1noc(CN2CCN(CC3CC3)CC2)n1`, 75.3% (active); to `CCOC(=O)c1ccc(NC(=O)c2c(NCc3ccccc3)[nH]c(=O)[nH]c2=O)cc1`, 0.835% (inactive). To `Cc1cccc(OCCC(=O)Nc2cc(S(=O)(=O)N3CCCCC3)ccc2N2CCOCC2)c1` belongs -0.617% (inactive); to `COc1cc([N+](=O)[O-])cc([N+](=O)[O-])c1NC(=O)N1CCOCC1`, -0.133% (inactive). To `Cc1nnc(N/N=C/C2CC=CCC2)[nH]c1=O` (stereo not given) belongs -0.414% (inactive); to `Cn1ccnc1-c1nnn(-c2ccc(F)cc2)n1`, 2.61% (inactive); to `Cc1ccc(SCc2c(C(=O)N/N=C/C3CC=CCC3)nnn2-c2nonc2N)cc1` (stereo not given), 0.655% (inactive). Consider `CC(C)C(O)C1CCN(Cc2nc(Cc3ccccc3Cl)no2)CC1` (stereo not given), for which the activation was 0.0858% (inactive). To `COc1ccc(CNC(=O)C2CCN(C(=O)c3ccccc3)CC2)cc1` belongs -0.358% (inactive); to `CC(=O)N1CCc2c(sc(NC(=O)CCS(=O)(=O)c3ccc(C)cc3)c2C(N)=O)C1`, -0.0953% (inactive). Next, `Cc1nc2ccccc2nc1N/N=C/c1ccc(O)cc1O`: 15.9% (active); `C=CCC1(C(=O)N(C)Cc2ccccc2)CCN(C(=O)OC(C)(C)C)CC1`: -0.424% (inactive); `CCOc1ccc(N(CC(=O)NCc2ccc(OC)cc2)S(=O)(=O)c2c(C)noc2C)cc1`: 0.179% (inactive). To `O=C(c1ccc(F)cc1)N1CCC(C(=O)N2CCN(S(=O)(=O)c3ccccc3Br)CC2)CC1` belongs 1.51% (inactive).

As for `Nn1c(SCC(=O)NC2CCCC2)nnc1-c1ccccc1F`, the activation was -0.0397% (inactive). Next, `Cc1ccc(NC(=O)COc2coc(CN3CCc4ccccc4C3)cc2=O)cc1Cl`: -0.873% (inactive); `Oc1ccc(/C=N/Nc2nc(-c3ccccc3F)nc3ccccc23)c(O)c1`: 0.0261% (inactive). To `COc1ccc(S(=O)(=O)N2CCOC2CNC(=O)C(=O)NCc2ccncc2)cc1OC` (stereo not given) belongs 0.131% (inactive). To `COc1ccc(Cl)cc1NC(=O)CN(C)C(=O)c1cc(-c2cccs2)nn1-c1ccccc1` belongs 1.06% (inactive); to `Oc1ccc2ccccc2c1N=Nc1nccs1`, 68.6% (active).
